From PubChem BioAssay
Rows were chosen to be rich in hits. Some 5.5% of all compounds tested hit in one or more screens of this group.
Sfp inh – blocks B. subtilis Sfp PPTase activity. Q9F4F7. Biochemical Sfp PPTase activity, qHTS. Potency, µM, actives largely listed as inhibitors. 310,000 tested, 3.5% active;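 further: the enzyme is Sfp with the accession as filed and its product quenches rhodamine fluorescence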
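Buffer: 50 mM Hepes-Na pH 7.6, 10 mM MgCl2, 0.01% Nonidet P-40, 0.01% BSA. Enzyme 15 nM, pre-exposed to compound 15 min; substrates then added and fluorescence change tracked over 30 min.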
ELG1 DNA repair – inhibitors of ELG1-dependent DNA repair in HEK293T cells | HEK293T ELG1-luciferase reporter, luminescence, 16 h; DNA damage induced by 5-fluorouridine | Potency, µM (titrated, usually from 46.1 µM), hits mostly inhibitors | 330,000 tested, 2.3% active; further: nearly all actives have a fitted effect of over 55% in size
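DMSO vehicle served as the neutral condition. Each well held 2,000 cells given 5-fluorouridine plus compound; after 16 hr at 37 °C/5% CO2, ONE-Glo was added and luciferase measured 30 min later.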
FBPA coupling cs – counter-screen for Giardia aldolase inhibitors: coupling enzyme system. AID 2472. coupling enzyme system counterscreen, AmpLite Red fluorescence. activity change, negative = inhibition, % at 58.2 µM, hits read low. 290,000 tested, 0.67% active; in the data active means activity change below about -30%
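Fluorescence at 525 nm excitation and 598 nm emission measured inhibition of the coupled detection system without aldolase. Compounds (at 57.5 uM final) were preincubated 10 min at room temperature with coupling enzyme reagent before a 20 min substrate/AmpLite Red step.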
Giardia kill – kills Giardia lamblia. Giardia lamblia trophozoite viability. activity change, % at 7.66 µM, hits read low. 340,000 tested, 0.15% active; in the data active means activity change below about -80%; inconclusive means between about -30% and that limit;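 further: parasites exposed to compound for two days anaerobically before the ATP read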
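Compounds were tested on trophozoites seeded at 100 cells/well and held 48 hrs at 37 deg C anaerobically. An ATP-based luminescent kit measured the remaining live cells.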
Hits are given with their value; – = inactive; ? = inconclusive; · = not tested or not shown; ! = repeats disagree. Unless noted, the call rests on the fitted dose curve; in most records, active means well fitted curve in the direction sought with a large enough effect; inconclusive means small, poorly fitted or top-dose-only effect, or another doubt; inactive means no such curve, though single readings can be large; an effect the other way counts as inactive or inconclusive.

SMILES	Sfp inh	ELG1 DNA repair	FBPA coupling cs	Giardia kill
CN(CC[C@@H](Oc1ccc(C(F)(F)F)cc1)c1ccccc1)CC(=O)O	–	·	–	·
CCOC(=O)C1CCN(c2ccccc2CN2CCN(c3ccccc3OCC)CC2)CC1	–	16µM	–	–
O=C1NC(=S)S/C1=C\c1ccc(SCc2ccco2)o1	20µM	–	–	–
COc1ccc(NC(=O)CN2CCN(CC(=O)Nc3ccc(F)cc3F)CC2)cc1	–	–	–	–
CC1CCN(c2ccc(C(=O)Nc3ccc4c(c3)OCO4)cc2[N+](=O)[O-])CC1	–	?	–	–
COc1ccc(-n2c(CN3CCN(c4ccccc4OC)CC3)nc3ccc([N+](=O)[O-])cc3c2=O)c(OC)c1	–	–	–	–
Cc1ccc(Cl)cc1N(CC(=O)NC1CCCC1)C(=O)c1csnn1	–	–	–	–
CCOC(=O)c1c(-c2ccc(OC)cc2)csc1NC(=O)CCN1CCOCC1	35µM	?	–	–
CN(C)Cc1ccccc1-c1cncnc1NCc1ccccc1	–	·	–	·
O=C(NCc1cccnc1)/C(=C/c1ccc(-c2cccc(Cl)c2)o1)S(=O)(=O)c1ccccc1	–	?	–	–
Cc1ccccc1NC(=O)CSc1nnc(CNC(=O)c2ccco2)n1C	·	–	·	–
CCOc1cc(/C=N/NC(=S)Nc2ccccc2C(F)(F)F)ccc1OCC(=O)N1CCOCC1	–	11.6µM	–	–
Cc1oc(C(=O)O)cc1CSCc1cc(C(=O)O)c(C)o1	20µM	?	–	–
O=C1NC(=S)CN1c1ccccc1	5.62µM	–	–	–
CCOC(=O)c1c(-c2ccccc2)csc1NC(=O)c1ccc(S(=O)(=O)N2CC(C)OC(C)C2)cc1 (stereo not given)	–	–	–	–
Cc1noc(C)c1C(=O)N1CCC2(CC1)CN(C(=O)Nc1cccc(F)c1)C2	–	·	–	·
O=C(C[C@@H]1C/C=C\CC[C@H](Cc2ccc(F)cc2)C(=O)OC[C@@H]2CCCN2C1=O)NCCO	·	–	·	–
CC12CC(NC(=O)N1c1cccc(C(=O)NCc3ccccn3)c1)c1ccccc1O2 (stereo not given)	–	–	·	–
COc1ccc(-c2nc3ccccc3c(=O)n2NC(=S)N(C)C)cc1	17.8µM	–	–	–
CC(=O)OCC(=O)[C@@]12OC3(CCCC3)OC1CC1C3CCC4=CC(=O)C=C[C@@]4(C)[C@]3(F)C(O)C[C@]12C (stereo not given in full)	–	·	–	·
Cn1c(SCCCC(=O)c2ccc(F)cc2)nnc1-c1ccncc1	–	–	–	–
O=C(CSc1nnc(-c2ccco2)n1CC1CCCO1)N1CCCCC1 (stereo not given)	–	–	–	–
O=C(O)c1cccc(Nc2nc(-c3cccnc3)nc3ccccc23)c1	–	–	–	–
N#Cc1ccc(-c2nc3cc(Cl)ccc3c(=O)n2O)cc1	–	12µM	–	–
COc1ccc(NC(=O)CSc2nc3scc(C)c3c(=O)[nH]2)cc1	–	–	–	–
SMILES	Sfp inh	ELG1 DNA repair	FBPA coupling cs	Giardia kill
COc1ccc(-c2nc3ccccc3s2)cc1NC(=O)COc1cccc(C)c1	·	·	·	–
CC(CC(=O)Nc1nnc(C(C)(C)C)s1)c1ccccc1 (stereo not given)	50µM	–	–	–
CCN(Cc1ccccc1)S(=O)(=O)c1cc(C(=O)NC(C)C2CC3CCC2C3)ccc1OC (stereo not given)	–	6.51µM	–	–
CC1(c2ccc(OC(F)F)cc2)NC(=O)N(CC(=O)c2ccc3c(c2)OCO3)C1=O (stereo not given)	·	–	·	–
COc1cc(S(=O)(=O)Nc2ccc(C)cc2)ccc1N=Cc1c(C)c(C#N)c(=O)n(C)c1O	–	–	–	–
CCCOc1ccc(/C(O)=C2/C(=O)C(=O)N(CCCN3CCOCC3)C2c2ccncc2)cc1 (stereo not given)	?	–	-62	·
O=c1c(-c2nc3ccccc3o2)c2oc3ccccc3n2c2ccccc12	–	5.2µM	–	·
NC(=O)c1ccccc1NC(=O)COc1ccc2c(c1)OCO2	–	?	–	–
Cc1ccc(NC(=O)c2cccc(S(=O)(=O)N(C)c3ccccc3)c2)cc1S(=O)(=O)N1CCOCC1	–	13µM	–	–
COc1ccc(NC(=O)CCOc2ccccc2F)cc1S(=O)(=O)N1CCCCC1	·	23.1µM	·	–
O=C(CCCN1C(=O)/C(=C/c2ccco2)SC1=S)Nc1cccc(C(=O)O)c1	25µM	–	–	–
FC(F)(F)c1cc(NC(=S)Nc2ccc3ccccc3c2)cc(C(F)(F)F)c1	–	·	–	·
Cc1cccc(-n2cc(-c3ccccc3)c3c(N4CCOCC4)ncnc32)c1	–	18.3µM	–	–
O=C(CSc1nnnn1-c1cccnc1)Nc1ccccc1F	–	–	–	–
Cc1ccc(C(=O)/C=C\C(=O)c2ccc(C)cc2)cc1	1.8µM	?	–	–
COc1ccc(C2=Nn3c(nnc3-c3cc(OC)ccc3OC)SC2)cc1	–	·	–	·
Cc1ccc(S(=O)(=O)N2CCN(c3nc(-c4cccs4)nc(C)c3C)CC2)cc1	·	·	·	–
Cc1ccc(NC(=O)C(=O)c2c(-c3ccccc3)cc3ccccn23)cc1S(=O)(=O)N1CCOCC1	–	9.2µM	–	–
Cc1nnc(N2C(=O)C(=O)/C(=C(\O)c3ccc4c(c3)CC(C)O4)C2c2ccccc2)s1 (stereo not given)	–	?	·	–
O=C(NCCN1C(=O)S/C(=C\c2ccc(Cl)c(Cl)c2)C1=O)c1ccc2c(c1)C(=O)N(Cc1ccncc1)C2=O	?	9.2µM	–	–
Nc1ccc(C(=O)Nc2cccc3ncccc23)cc1	–	–	–	–
CCN(CC)CCCNc1ccc2ncn3c4ccc(O)cc4c(=O)c1c23	·	·	·	–
O=S(=O)(c1cccs1)N1CCN(CC(O)COc2cc(Cl)ccc2Cl)CC1 (stereo not given)	–	8.2µM	–	–
CCCCCCCNC(=O)C1(CC2CC(c3ccc(Cl)cc3)=NO2)CCNCC1 (stereo not given)	–	–	–	–
O=C(Nc1ncc(Cc2ccccc2Cl)s1)c1ccc(-c2cccc([N+](=O)[O-])c2)o1	–	13µM	–	–
SMILES	Sfp inh	ELG1 DNA repair	FBPA coupling cs	Giardia kill
COc1ccc(N/N=C(/C(N)=O)C2=NC(C)(C)Cc3ccccc32)cc1	28µM	23µM	–	–
Cc1ccc(Cn2cnc3c(cnn3C(C)(C)C)c2=O)cc1	–	16µM	–	–
C=CCNC(=O)C1CCN(S(=O)(=O)c2ccc3ccccc3c2)CC1	–	–	–	–
O=C(NC(=S)Nc1cccc2ncccc12)c1cccs1	45µM	–	–	–
Cc1cc2ccccc2c(=O)n1CC(=O)NCC(=O)N1CCN(c2ccccc2)CC1	50µM	?	–	–
CCOC(=O)CCC(=O)NCc1ccc2c(c1)cc(C)n2C	79µM	–	–	–
O=C(Nc1ccc2c(c1)OCO2)c1cccc2c1C(=O)N(Cc1cccnc1)C2	–	?	–	–
Cn1c(=O)[nH]c(=O)c2c1nc(N1CCN(c3ccccc3)CC1)n2CCSc1ncccn1	–	?	–	–
CCOC(=O)C1(CCOc2ccccc2)CCN(C(=O)CCSC)CC1	·	·	·	–
Cc1ccc(CCNc2ncnc(Cl)c2N)cc1	·	·	·	–
O=C(NNS(=O)(=O)c1ccccc1)c1csc(-c2cccnc2)n1	–	12µM	–	–
COc1cc(O)c(CC=C(C)C)c(O)c1C(=O)CCc1ccc(O)cc1	–	–	–	–
O=C(O)CCCn1nc(-c2ccccc2)c2ccccc21	–	–	–	–
CCCSc1nnc(N2C(=O)C(O)=C(C(=O)c3ccco3)C2c2ccccc2F)s1 (stereo not given)	40µM	–	–	–
